PAD4 FP inh – human PAD4 inhibitors, primary screen, biochemical, fluorescence polarization, 1536-well format | recombinant PAD4, RCA probe fluorescence polarization | inhibition, % at 6.36 µM | AID 485272, 2010 | Protein-arginine deiminase type-4 (Homo sapiens), Q9UM07 | actives 0.41% (n = 330,000);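 active = percent inhibition above a cutoff equal to the mean of all tested compounds plus 3 SD, cut at about 15% in these data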;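 also: 0% = PAD4 with RCA probe and DMSO and 100% = probe without PAD4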
LYPLA1 counter – LYPLA1 inhibitors, primary screen, counter-screen for PME1 inhibitor project, biochemical, fluorescence polarization, FP-Rh probe ABPP | recombinant LYPLA1 | inhibition, % at 5.9 µM | actives 0.16% (n = 320,000) | AID 2174, 2009;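 active = inhibition above the mean of all tested compounds plus 3 SD, set per campaign, cut at about 14% in these data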;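 also: inhibitors block serine hydrolase probe labeling of LYPLA1 so polarization falls; 0% = enzyme with DMSO and 100% = wells lacking LYPLA1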
GSTO1 inh – inhibitors of recombinant GSTO1, primary screen, counter-screen for RBBP9 inhibitor project, biochemical, fluorescence polarization; Glutathione S-transferase omega-1 (Homo sapiens), P78417; activity-based probe fluorescence polarization; inhibition, % at 5.96 µM; actives 1.1% (n = 300,000); AID 1974, 2009;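 active = inhibition above the campaign mean inhibition plus 3 SD, cut at about 35% in these data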;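 also: 0% = GSTO1-1 with DMSO and 100% = wells lacking GSTO1-1 enzyme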
Target sequence (P78417 whole entry, looked up): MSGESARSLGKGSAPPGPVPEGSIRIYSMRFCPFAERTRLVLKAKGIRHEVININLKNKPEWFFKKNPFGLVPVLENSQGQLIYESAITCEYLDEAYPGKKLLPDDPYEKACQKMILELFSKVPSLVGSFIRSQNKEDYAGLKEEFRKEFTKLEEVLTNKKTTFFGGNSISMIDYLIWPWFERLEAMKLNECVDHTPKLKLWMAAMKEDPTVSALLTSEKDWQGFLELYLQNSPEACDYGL
Fam108B inh – mouse Fam108B serine hydrolase inhibitors, primary screen, counter-screen for RBBP9 inhibitor project, biochemical, fluorescence polarization; inhibition, % at 9.51 µM; actives 0.33% (n = 300,000); recombinant Fam108B, FP-Rh probe fluorescence polarization; AID 1947, 2009;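 active = inhibition above the screen mean inhibition plus 3 SD, computed separately per campaign, cut at about 18% in these data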;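 also: inhibitors lower polarization as less probe binds the enzyme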
LYPLA2 counter – LYPLA2 inhibitors, primary screen, counter-screen for PME1 inhibitor project, biochemical, fluorescence polarization, FP-Rh probe ABPP; recombinant LYPLA2; inhibition, % at 5.9 µM; actives 0.38% (n = 320,000);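 active = inhibition above the screen-wide mean plus 3 SD, limit set per campaign, cut at about 26% in these data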;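 also: 0% = LYPLA2 with DMSO and 100% = wells lacking LYPLA2 enzyme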
Target sequence (O95372 whole entry, looked up): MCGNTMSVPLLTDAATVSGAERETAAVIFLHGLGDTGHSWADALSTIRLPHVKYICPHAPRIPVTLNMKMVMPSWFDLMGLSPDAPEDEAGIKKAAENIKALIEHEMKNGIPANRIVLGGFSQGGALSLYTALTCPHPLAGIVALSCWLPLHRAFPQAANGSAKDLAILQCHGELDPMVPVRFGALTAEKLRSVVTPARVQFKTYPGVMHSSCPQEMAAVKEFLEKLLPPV
PME-1 primary – PME-1 inhibitors via competitive probe labeling, primary screen, biochemical, fluorescence polarization, FP-Rh probe, HTS; AID 2130, 2009; Protein phosphatase methylesterase 1 (Homo sapiens), Q9Y570; actives 0.53% (n = 320,000); recombinant PME-1; inhibition, % at 5.9 µM;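 active = inhibition above the campaign mean of all compounds plus 3 SD, cut at about 26% in these data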;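 also: competitive labeling of PME-1 active site by serine hydrolase directed probe; 0% = PME-1 with DMSO and 100% = wells lacking PME-1 enzyme; inhibitors block probe labeling so polarization falls and inhibition rises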
LYPLA2 confirm – LYPLA2 inhibitors, retest, confirmation, counter-screen for PME1 inhibitor project, biochemical, fluorescence polarization, FP-Rh probe ABPP; actives 72% (n = 1,100); AID 2232, 2010; shares compounds with LYPLA2 counter; recombinant LYPLA2; inhibition, % at 5.9 µM;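 active = mean inhibition across replicates above the hit cutoff set in the primary screen, cut at about 26% in these data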;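 also: blocked labeling of the enzyme by serine hydrolase FP-Rh probe lowers polarization; 0% = enzyme with DMSO and 100% = wells lacking LYPLA2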
LYPLA2 ABPP – LYPLA2 inhibitors in proteome, late-stage follow-up, gel-based competitive ABPP, fluorescence, assay provider | shares compounds with LYPLA2 counter | inhibition, % at 20 µM | actives 30% (n = 150) | rhLYPLA2 in mouse brain proteome, gel ABPP FP-Rh;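 active = inhibition of LYPLA2 enzyme probe labeling above about 50%, limit read from the data; inactive = inhibition below that limit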;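 also: loss of FP-Rh probe labeling of the LYPLA2 gel band measured as band density; 0% = DMSO only control band and 100% = blank gel background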
An asterisk follows results filed as active; . = not tested or not shown. A selection: hits, their analogues and other compounds. The true share with any hit is near 1.8%.

SMILES	PAD4 FP inh	LYPLA1 counter	GSTO1 inh	Fam108B inh	LYPLA2 counter	PME-1 primary	LYPLA2 confirm	others
O=C(Cn1cnc2ccccc2c1=O)c1ccc(Br)cc1	-2	-6	3	1	29*	3	42*
CC1(CCC(=O)N2CCCC(N3CCN(c4cccc(C(F)(F)F)c4)CC3)C2)CC1 (stereo not given)	-2	0	-4	0	32*	-2	31*
COc1ccc(-c2cc(C3CCN(c4ccc(C(C)=O)cc4[N+](=O)[O-])CC3)[nH]n2)cc1	0	-3	-5	-8	37*	-5	42*
CCCC(=O)N1CCN(c2ccc(NC(=O)c3ccc(OCC)c([N+](=O)[O-])c3)cc2)CC1	0	1	-3	0	17	6	.
O=C1c2ccc(Oc3ccc([N+](=O)[O-])cc3)cc2C(=O)N1CCO	0	0	10	1	20	0	.
CC(NC(=O)CC(c1ccccc1)c1cc(Cl)ccc1O)c1ccccc1 (stereo not given)	-5	-2	0	0	-5	-6	.
O=C(CNC(=O)c1ccc2ccccc2c1)NCc1ccccc1F	-3	-2	0	1	3	3	.
NC(=O)c1cc([N+](=O)[O-])ccc1Nc1ccccc1	1	-1	4	2	39*	7	32*
Cc1ccc(C)c(NC(=O)c2ccccc2NC(=O)C2CCCO2)c1 (stereo not given)	-6	-2	3	0	0	-6	.
Nc1ccc(CN2CCOCC2)cc1	-3	0	3	-5	1	-7	.
COc1cc(C(=O)NCC(=O)NC(C)CCc2ccccc2)cc(OC)c1OC (stereo not given)	3	3	-1	-3	27*	0	-2
CC(C)C(NC(=O)c1ccccc1NC(=O)c1ccccc1)C(=O)NCCCn1ccnc1 (stereo not given)	0	4	6	0	29*	3	-1
COc1cc2[nH]c(C(=O)N3CCC(Cc4ccccc4)CC3)cc2c(OC)c1OC	2	-3	5	4	33*	-6	20
O=C(OCC(=O)N1CCN(Cc2ccccc2)CC1)c1cc(Cl)ccc1[N+](=O)[O-]	2	9	.	.	39*	2	40*
COc1cccc(-n2c(SCC(=O)N3CCCCC3)nc3c([nH]c4ccccc43)c2=O)c1	-6	1	-1	1	-1	0	.
COc1cccc2[nH]c3c(N4CCN(Cc5ccc6c(c5)OCO6)CC4)ncnc3c12	-4	-4	1	4	-1	20	.
COc1cc2c(cc1OC)C(C)N(C(=O)C1COc3ccccc3O1)CC2 (stereo not given)	5	-3	-1	6	-3	-1	.
COc1ccc(NC(=O)Nc2nnc(N3CCC(C)CC3)s2)cc1OC	-5	1	-1	2	-2	20	.
O=C(NCc1ccc(Cl)cc1)C1CCCN(S(=O)(=O)c2cnc[nH]2)C1 (stereo not given)	3	2	1	-4	0	-1	.
O=C(c1ccc(Br)s1)N1CCN(C/C=C/c2ccccc2)CC1	-3	10	7	1	36*	2	34*
